Screening results from PubChem BioAssay.
LmPK inhibitor = LmPK (Leishmania mexicana) enzyme inhibition. Q27686. purified LmPK, Kinase-Glo ATP luminescence, 1 h. Potency, µM (titrated, usually from 57.5 µM), for inactives: at the top dose activity change, negative = inhibition, usual class: inhibitors. hit rate 0.37% among 290,000. AID 1721; also: potency is read from the fitted curve at half-maximal effect; % is scaled to controls: 0 for no effect and ±100 for the full control effect
Target sequence (Q27686 whole entry, looked up): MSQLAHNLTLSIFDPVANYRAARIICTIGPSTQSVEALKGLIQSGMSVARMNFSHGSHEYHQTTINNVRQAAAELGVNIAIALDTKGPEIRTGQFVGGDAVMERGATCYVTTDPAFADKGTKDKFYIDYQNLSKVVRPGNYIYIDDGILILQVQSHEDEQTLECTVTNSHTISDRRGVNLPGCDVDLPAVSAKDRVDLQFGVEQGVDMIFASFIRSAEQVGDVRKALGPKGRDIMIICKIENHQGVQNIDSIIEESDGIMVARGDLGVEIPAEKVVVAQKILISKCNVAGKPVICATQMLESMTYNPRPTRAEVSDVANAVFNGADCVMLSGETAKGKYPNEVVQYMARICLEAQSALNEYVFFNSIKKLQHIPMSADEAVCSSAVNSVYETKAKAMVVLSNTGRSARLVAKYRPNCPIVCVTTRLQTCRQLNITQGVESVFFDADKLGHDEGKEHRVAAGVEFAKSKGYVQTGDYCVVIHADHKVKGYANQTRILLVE
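Purified LmPK (0.1 nM) converted ADP (0.1 mM) to ATP with PEP (0.5 mM) in imidazole buffer pH 7.2 with KCl and MgCl2, 1 h at room temperature. ATP was read by Kinase-Glo luminescence; data normalized to uninhibited and no-enzyme controls.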
Pf growth 48h = inhibits P. falciparum growth in the first generation, 48 h; P. falciparum luciferase growth in erythrocytes, 48 h; Potency, µM (doses to about 28.7 µM), without a hit: at the highest dose activity change, negative = inhibition, most hits filed as inhibitors; hit rate 5.9% among 310,000; AID 504832; also: potency is read from the fitted curve at half-maximal effect; % is scaled to controls: 0 for no effect and ±100 for the full control effect
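Luciferase-expressing P. falciparum in infected erythrocytes (2% hematocrit, 0.1% parasitemia final) in RPMI 1640/0.5% Albumax were exposed to compound for 48 hours at 37 C, 5% CO2; growth read as luminescence.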
Pf growth 96h = P. falciparum growth inhibition at 96 hour, primary screen for plastid delayed-death inhibitors; AID 504834; hit rate 6.9% among 320,000; Potency, µM (highest dose often 28.7 µM), for inactives: at the top dose activity change, negative = inhibition, most hits filed as inhibitors; P. falciparum luciferase reporter growth, 96 h; also: potency is read from the fitted curve at half-maximal effect; % is scaled to controls: 0 for no effect and ±100 for the full control effect
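P. falciparum expressing integrated firefly luciferase, in erythrocytes at 2% hematocrit, 0.05% parasitemia, incubated with compounds 96 h at 37 C, 5% CO2. Growth inhibition read as loss of luminescence; two-generation exposure targets delayed-death apicoplast inhibitors.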
Cycloheximide cs = counter-screen hit for Shiga toxin inhibitors, cycloheximide; max response, %; hit rate 12% among 300,000; cell reporter, cycloheximide protein synthesis inhibition counterscreen; AID 2314; in the data active = max response mostly above about 13%, no sharp cut-off; inactive = mostly below about 14%; also: read at 38.3 µM for the half of the compounds with a filed dose; 0% is about no effect
Shiga inhibitor = Shiga toxin inhibition | Vero cells, Shiga toxin protein synthesis inhibition reporter | inhibition, % at 38.7 µM | hit rate 9.2% among 290,000; in the data active = inhibition mostly above about 28%, no sharp cut-off; inactive = mostly below about 43%; also: 0% is about no effect
An asterisk follows results filed as active; ? = inconclusive; . = no result shown; + = active, no number; ! = not confirmed by another sample. An excerpt weighted towards active compounds, which were near 22% of everything screened. Unless noted, calls follow the shape of the dose curve; as a rule, active = well fitted inhibition curve with a large enough effect; inconclusive = small, poorly fitted or top-dose-only effect, or another doubt; inactive = no such curve, though single readings can be large or run the other way.

SMILES	LmPK inhibitor	Pf growth 48h	Pf growth 96h	Cycloheximide cs	Shiga inhibitor
CC(=O)c1cnc(Oc2cc(Cl)ccc2Cl)nc1C	4%	-5%	11%	-5	-11
CC(C)c1ccc(Nc2nc(CC(=O)O)cs2)cc1	-6%	273%	52%	49*	108*
C#Cc1ccc(C(=O)Nc2ccc(N3CCC(C)CC3)c(C(N)=O)c2)cc1	2%	1.9µM*	?	7	2
Cc1cc(=O)oc2cc(OCc3nnc(-c4ccccc4Br)o3)ccc12	2%	.	.	-3	-14
CC(=O)OC1C2CCC1C([N+]1(C)CCCCC1)CC2 (configuration not stated)	-1%	?	?	1	-6
CC(=O)O[C@@]12CO[C@@H]1C[C@H](O)[C@@]1(C)C(=O)[C@H](O)C3=C(C)[C@@H](OC(=O)C(O)[C@@H](NC(=O)OC(C)(C)C)c4ccccc4)C[C@@](O)([C@@H](OC(=O)c4ccccc4)[C@H]21)C3(C)C (some centres not stated)	.	0.014µM*	0.014µM*	.	.
CC(OC(=O)/C=C/c1ccccc1)C(=O)Nc1cccc(C#N)c1 (configuration not stated)	.	?	33%	.	.
CCc1ccc2[nH]c3nc(C)cc(C)c3c(=O)c2c1	-1%	3.3µM*	0%	21*	-4
Cc1cc(-c2ccc(S(=O)(=O)N(C)Cc3ccccc3)cc2)on1	0%	-5%	?	-2	-10
O=C(O)C1CCN(S(=O)(=O)c2ccc(N3CCC(O)CC3)c([N+](=O)[O-])c2)CC1	-7%	?	9.3µM*	-5	-18
COc1ccc2[nH]c3c(c2c1)CN(C)CC3	1%	32%	20%	-5	-7
COCCCC1CCN(Cc2nc(Cc3ccccc3Cl)no2)CC1	2%	-3%	?	-2	-10
CCOC(=O)Cn1cnc2c(cnn2-c2ccccc2)c1=O	4%	-13%	-17%	21*	42
CCC(C)(C)NC(=O)COc1ccc(C(=O)c2ccccc2)cc1	8%	-17%	-12%	22*	54
Cc1cc(OCC(O)CN)ccc1Cl (configuration not stated)	-1%	24%	0.74µM*	-2	-13
CCc1ccc(/C=N/NC(=O)c2cc(C)on2)s1	1%	31%	-10%	35*	+
CC(=O)Nc1nnc(SCC(=O)Nc2nc(C)cs2)s1	-3%	2%	-3%	-4	-11
OCCN1CCN(Cc2cc(Br)cc(Br)c2O)CC1	0%	0%	5%	-5	-10
Cc1nn(CC(=O)NC2(C#N)CCCCC2)c(C)c1[N+](=O)[O-]	.	3%	-21%	.	.
COc1cccc(C2=Nc3cccc4cccc(c34)N2)c1	0%	?	?	14*	16
Cc1ccc(NC(=O)Cc2nnc(SCC(=O)c3ccc(Br)cc3)n2C)cc1	-11%	.	-17%	-5	-7
COCCn1nnnc1CN1CCC(Cc2ccccc2)CC1	5%	-15%	2.6µM*	1	-4
C=CCn1c(=O)c(C(=O)Nc2ccccc2C)c(O)c2ccccc21	4%	162%	?	19*	20
C=CCN(CC=C)c1cnn(-c2nc3ccccc3[nH]2)c(=O)c1Cl	16µM*	-22%	.	27*	89*
Cc1cccnc1Nc1nc(-c2ccc(O)cc2O)cs1	-4%	137%	14%	39*	112*
SMILES	LmPK inhibitor	Pf growth 48h	Pf growth 96h	Cycloheximide cs	Shiga inhibitor
CCCC(=O)C1=C(O)C(C(=O)OC)C(C)(C)CC1=Nc1cccc2ccccc12 (configuration not stated)	2%	5.2µM*	-27%	6	3
CCCCOC(=O)c1ccc(NC(=O)COC(=O)CSc2nc(C)cc(C)n2)cc1	4%	40%	76%	21*	58*
N#Cc1ccccc1S(=O)(=O)N1CCN(C(=O)CN2CCCC2c2cccs2)CC1 (configuration not stated)	.	9.3µM*	4.7µM*	.	.
Cc1ccccc1NCCC(=O)Nc1ccc(F)cc1	-1%	24%	48%	16*	38
O=C(NCC1CCCO1)C(c1cccs1)N(C(=O)c1ccc(-c2ccccc2)[nH]1)C1CCCC1 (configuration not stated)	6%	10µM*	?	3	36
COC(=O)c1sccc1NC(=S)N1CCN(c2cc(C)ccc2C)CC1	0%	10µM*	-24%	-5	-3
CCCNC(=O)CN(C)CC(=O)Nc1ccccc1C#N	7%	3%	23%	-3	-4
CSCCC(=O)N1CCC(n2nccc2NC(=O)CCCc2ccccc2)CC1	-1%	?	?	17*	21
O=C(Nc1nc(-c2ccccc2)cs1)c1cccc(S(=O)(=O)N2CCN(Cc3ccccc3)CC2)c1	8%	.	?	-3	-4
COc1ccccc1NC(=S)N(Cc1ccc(C)cc1)Cc1cccnc1	-2%	13%	?	-3	-5
CCN(CC(=O)Nc1cccc(OC)c1)C(=O)c1ccncc1	0%	3%	7%	-4	6
COCCNC(=O)N1[C@H]2CC[C@@H]1C(C(=O)OC)=C(c1ccc(OC)c(OC)c1)C2	.	25%	11%	.	.
COc1ccccc1CNC(=O)c1oc2ccc(S(=O)(=O)N3CCOCC3)cc2c1C	-1%	?	1%	-1	19
COc1ccc(C(=O)Oc2ccc3ccc(=O)oc3c2)cc1	-6%	.	36%	-3	-3
O=C1CC(C(=O)Nc2cccc3ccccc23)C2(CCCC2)O1 (configuration not stated)	-2%	22%	1.5µM*	10	12
COc1ccc(NC(=O)CN2CCN(CC#N)CC2)cc1	-5%	-12%	-1%	-2	.
COc1ccc2cc(-c3ccccc3)c(=O)oc2c1	-12%	234%	254%	32*	52*
Cc1cccc(NS(=O)(=O)c2ccc(C(=O)NCC(c3ccco3)N(C)C)cc2)c1C (configuration not stated)	-9%	0%	11%	-2	-23
CC(Oc1ccccc1)C(=O)Nc1nc(-c2ccncc2)cs1 (configuration not stated)	.	-27%	-31%	.	.
CCC(=O)c1ccc(OCC(O)Cn2nc(C)cc2C)cc1 (configuration not stated)	-1%	-10%	-13%	10	22
COc1cccc(C(C(=O)Nc2ccc(F)cc2)N(C(=O)Cn2nnc3ccccc32)C2CC2)c1 (configuration not stated)	-1%	?	10µM*	-1	-14
COC(=O)c1ccc(/C=N/n2c(C)nc3ccccc3c2=O)cc1	4%	36%	-2%	21*	41*
O=C1OC2(CCCCC2)OC(=O)C1=CNc1ccc2c(c1)OCO2	-1%	-16%	31%	17	30
CCN(CC)C(=O)COc1ccc2c(-c3ccccc3)cc(=O)oc2c1	1%	?	184%	-2	-6
